# In the library only some 15% were active in any assay of this set; here they are far more common.
# ELG1 DNA repair: ELG1-dependent DNA repair inhibition; AID 504467; 2.3% of 330,000 active; HEK293T ELG1-luciferase reporter, luminescence, 16 h; DNA damage induced by 5-fluorouridine; Potency, µM (top dose mostly 46.1 µM), for inactives: top-dose activity change, negative = inhibition, usual class: inhibitors; also: nearly all actives have a fitted effect of over 55% in size
#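 Step one: seed 2,000 cells per well. Step two: pin-transfer compound or DMSO alongside 5-fluorouridine. Step three: incubate 16 hr, 37 °C, 5% CO2. Step four: add ONE-Glo, wait 30 min, read luminescence.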
# RORg inh: blocks mouse ROR gamma transcriptional activity. P51450. Drosophila S2 Gal4-RORgamma UAS-luciferase reporter, 20 h. Potency, µM (highest dose often 53.6 µM), for inactives: at the highest dose activity change, negative = inhibition, usual class: inhibitors. 5.4% of 310,000 active. AID 2551; also: nearly all actives have a fitted effect of over 60% in size
#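 Stable Schneider cell line, Gal4 DNA-binding domain fused to ROR gamma, UAS-luciferase. Cmpd 1 hr RT → CuSO4 700 uM final → 20 hr RT → luciferase reagent 10 min → luminescence.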
# TDP1 cell CPT: DT40-hTDP1 cell growth loss with CPT. chicken DT40 Tdp1-/-;hTDP1 cells + 20 nM CPT, ATP luminescence, 48 h. Potency, µM (titrated, usually from 46.2 µM), inactives show top-dose activity change, negative = growth inhibition, most hits filed as inhibitors. 12% of 420,000 active. AID 686979; also: nearly all actives have a fitted effect of over 55% in size
#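 Chicken DT40 Tdp1-/- cells stably complemented with human TDP1 were seeded at 400 cells/well in medium containing 20 nM camptothecin, exposed to pin-transferred compounds, and grown at 37 °C for at least 48 hr. Viability was read as ATP luminescence.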
# DT40 TDP1 no CPT: qHTS for Inhibitors of human tyrosyl-DNA phosphodiesterase 1 (TDP1): qHTS in cells in absence of CPT. DT40 Tdp1-/- hTDP1 cells, no CPT, ATP luminescence, 48 h. Potency, µM (series often up to 46.2 µM), without a hit: at the top dose activity change, negative = growth inhibition, hits mostly inhibitors. 15% of 420,000 active. AID 686978, 2013; also: nearly all actives have a fitted effect of over 55% in size
#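 Readout: luminescence from CellTiter-Glo after 30 min in the dark at RT. Cells: DT40 Tdp1-/- with stable hTDP1, 400/well. Exposure: compounds alone, ≥48 hr, 37 °C.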
# VP16 counter: inhibits Gal4-VP16 luciferase reporter, ROR gamma counter-screen. Drosophila S2 Gal4-VP16 UAS-luciferase, luminescence, 20 h. 3.5% of 310,000 active. Potency, µM (series often up to 53.6 µM), for inactives: at the highest dose activity, negative = inhibition, actives largely listed as inhibitors;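 also: Gal4-VP16 expression switched on by copper sulfate through the metallothionein promoter; nearly all actives have a fitted effect of over 50% in size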
# 12-LOX inh: ALOX12 (human) lipoxygenase inhibition | P18054 | purified 12hLO, xylenol orange hydroperoxide absorbance | Potency, µM (series often up to 108 µM), without a hit: at the highest dose activity change, negative = inhibition, hits mostly inhibitors | 1.1% of 580,000 active | AID 1671190
# Target sequence (P18054 whole entry, looked up): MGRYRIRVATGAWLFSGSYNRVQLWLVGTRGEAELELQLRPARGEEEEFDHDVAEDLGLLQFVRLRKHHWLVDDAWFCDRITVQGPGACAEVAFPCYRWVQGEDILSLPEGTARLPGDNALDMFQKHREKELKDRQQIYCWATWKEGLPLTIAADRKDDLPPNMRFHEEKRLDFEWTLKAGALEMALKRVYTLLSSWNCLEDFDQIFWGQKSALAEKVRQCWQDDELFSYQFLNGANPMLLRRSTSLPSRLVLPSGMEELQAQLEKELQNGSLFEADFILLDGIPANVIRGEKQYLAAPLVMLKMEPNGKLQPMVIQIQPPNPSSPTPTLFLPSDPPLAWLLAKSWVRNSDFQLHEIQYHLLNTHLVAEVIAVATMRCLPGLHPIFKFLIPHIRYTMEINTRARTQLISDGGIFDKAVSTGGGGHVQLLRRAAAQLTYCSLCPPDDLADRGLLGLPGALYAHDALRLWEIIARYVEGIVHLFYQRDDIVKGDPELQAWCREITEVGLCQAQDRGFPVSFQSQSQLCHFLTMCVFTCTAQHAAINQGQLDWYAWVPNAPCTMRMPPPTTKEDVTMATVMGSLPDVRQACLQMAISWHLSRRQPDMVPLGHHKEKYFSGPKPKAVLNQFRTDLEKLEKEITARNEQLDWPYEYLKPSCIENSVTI
#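 Hydroperoxide product was detected by ferrous iron/xylenol orange as the 573 to 405 nm absorbance ratio. Arachidonic acid at 40 uM (final) was turned over for 30 min at room temperature by 150 nM human 12hLO, pH 7.0 Hepes buffer, after 15 min compound preincubation.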
# * = called active by the depositor; ? = inconclusive; . = not tested or not shown; [ ] = another dose, or the depositor's remark. Calls follow the shape of the dose curve; as a rule, active = well fitted curve in the direction sought with a large enough effect; inconclusive = small, poorly fitted or top-dose-only effect, or another doubt; inactive = no such curve, though single readings can be large; an effect the other way counts as inactive or inconclusive. % is scaled to controls: 0 for no effect and ±100 for the full control effect; potency is read from the fitted curve at half-maximal effect.
SMILES,ELG1 DNA repair,RORg inh,TDP1 cell CPT,DT40 TDP1 no CPT,VP16 counter,12-LOX inh
COc1ccc(NC(=S)Nn2cnnc2)c(OC)c1,-1%,?,-4%,-6%,0%,?
Cc1ccc(NC(=O)C(C)c2ccc(-c3ccccc3)c(F)c2)cc1 (stereo not given),?,?,?,7.3µM*,?,428%
COc1ccccc1NC(=S)N/N=C/c1ccc(O)cc1,?,4µM*,7.3µM*,5.8µM*,7.1µM*,?
CCC(=O)N/C(N)=N/c1nc2ccccc2o1,?,13µM*,?,?,?,248%
O=C(C1CCC(=O)N1Cc1ccccc1Cl)N1CCN(c2cccc(Cl)c2)CC1 (stereo not given),-8%,-1%,23µM*,23µM*,1%,398%
O=C(N/N=C/c1cccnc1)c1ccccc1OCc1cccc(Br)c1,21µM*,-1%,?,?,7%,1%
CCOc1ccc(CNC(=O)CC(C)n2ccc(C)n2)cc1 (stereo not given),.,.,.,.,.,-1%
CC(C)c1nc2sc3c(NCc4ccccc4)ncnc3c2c2c1COC(C)(C)C2,?,-2%,9.2µM*,?,2%,0%
COc1cccc(/C=C/c2nc3cc(C)c(C)cc3s2)c1OC,.,.,.,.,.,-5%
CC(C)c1ccc(OCCN)cc1,.,.,.,.,.,3%
O=C(Cc1ccc([N+](=O)[O-])cc1)NCCc1c[nH]c2ccccc12,.,.,.,.,.,0%
CCc1ccc(-c2cn3c(n2)sc2cc(C(=O)NC4CCCCC4)ccc23)cc1,.,.,3.7µM*,6.5µM*,.,-13%
CCOC(=O)c1[nH]c2ccc(F)cc2c1NC(=O)c1cc(OC)c(OC)c(OC)c1,7.3µM*,3%,?,23µM*,1%,-16%
COC(=O)c1ccc(-c2ccc(C(=O)O)cc2)cc1,.,.,.,.,.,-3%
CCc1cc[n+](C2=C([O-])c3ccccc3C(=O)/C2=N\S(=O)(=O)c2cccs2)cc1,16µM*,3.5µM*,2.3µM*,5.2µM*,16µM*,?
COc1cccc(C2SCC(=O)N2c2ccc(Br)cc2)c1OC (stereo not given),-1%,-4%,23µM*,?,?,11%
S=c1[nH]ccn1-c1ccccc1Cl,-4%,?,15%,-5%,-14%,0%
COc1ccccc1CN1CCC(Cc2ccccc2)CC1,.,.,.,.,.,0.56µM*
O=C(/C=C/c1ccco1)NC(=S)Nc1ccccc1N1CCOCC1,13%,2.8µM*,-24%,?,8.9µM*,?
Cc1nc2ccc(NC(=O)c3cccc(S(=O)(=O)N4CC(C)OC(C)C4)c3)cc2s1 (stereo not given),?,6%,7.3µM*,12µM*,-5%,0%
Cc1noc([C@@H]2C[C@H](NS(=O)(=O)c3cccc4cccnc34)CN2C)n1,.,.,.,.,.,15%[176 µM]
O=C(Nc1ccc(N2CCCCC2)c(Cl)c1)c1ccc(N2CCOCC2)c([N+](=O)[O-])c1,-29%,7%,18µM*,13µM*,4%,7%
CC(=O)Oc1ccc(N(C(C)=O)S(=O)(=O)c2ccc(C)cc2)c2ccccc12,.,.,5.2µM*,5.2µM*,.,28%
O=C(Nc1cc(C(F)(F)F)ccc1N1CCOCC1)c1ccccc1F,-9%,1%,-28%,?,1%,-3%
CSCC(=O)N1CCCC(CCc2cccc(F)c2)C1 (stereo not given),.,.,.,.,.,21%
COc1cccc(NC(=O)[C@H](C(C)C)n2nnc3ccccc3c2=O)c1,.,.,.,.,.,-4%
